High-throughput results (PubChem BioAssay)
The full list was thinned out, with hits kept by preference.
Cycloheximide cs – affects cycloheximide protein synthesis inhibition readout, counter-screen. cell reporter, cycloheximide protein synthesis inhibition counterscreen. max response, %. hit rate 12% among 300,000. AID 2314; in the data active = max response mostly above about 13%, no sharp cut-off; inactive = mostly below about 14%; also: read at 38.3 µM for the half of the compounds with a filed dose; 0% is about no effect
LmPK inh – blocks Leishmania mexicana pyruvate kinase activity. Q27686. purified LmPK, Kinase-Glo ATP luminescence, 1 h. Potency, µM (series often up to 57.5 µM), for inactives: at the highest dose activity change, negative = inhibition, most hits filed as inhibitors. hit rate 0.37% among 290,000; also: potency is read from the fitted curve at half-maximal effect; % is scaled to controls: 0 for no effect and ±100 for the full control effect
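In 50 mM imidazole pH 7.2 with 7 mM MgCl2, LmPK (0.1 nM) turned over PEP (0.5 mM) and ADP (0.1 mM) for 1 h at room temperature. Luciferase read-out of ATP.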
Shiga toxin inh – inhibitors of Shiga toxin in Vero cells; inhibition, % at 38.7 µM; Vero cells, Shiga toxin protein synthesis inhibition reporter; hit rate 9.2% among 290,000; in the data active = inhibition mostly above about 28%, no sharp cut-off; inactive = mostly below about 43%; also: 0% is about no effect
Sm TGR block – inhibitors of Schistosoma mansoni thioredoxin glutathione reductase | AID 485364 | purified TGR, DTNB reduction, TNB absorbance 405 nm | hit rate 3% among 360,000 | Potency, µM (titrated, usually from 114 µM), inactives show top-dose activity change, negative = inhibition, actives largely listed as inhibitors; also: potency is read from the fitted curve at half-maximal effect; % is scaled to controls: 0 for no effect and ±100 for the full control effect; nearly all actives have a fitted effect of over 60% in size
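First, TGR (20 nM dispensed) and NADPH were mixed with compound. Second, a 15 min room-temperature incubation followed. Third, further NADPH and then DTNB were added to start the reaction. Finally, TNB absorbance was monitored kinetically.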
TbPYK inhibitor – inhibitors of Trypanosoma brucei pyruvate kinase; Q57TT1; TbPYK enzyme, Kinase-Glo Plus ATP luminescence, 45 min; Potency, µM (doses to about 76.8 µM), inactives show at the highest dose activity, negative = inhibition, hits mostly inhibitors; hit rate 0.12% among 410,000; AID 624173; also: potency is read from the fitted curve at half-maximal effect; % is scaled to controls: 0 for no effect and ±100 for the full control effect; nearly all actives have a fitted effect of over 50% in size
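Glycolytic pyruvate kinase of T. brucei was incubated with substrate, test compound and 130 uM ADP for 45 minutes at room temperature. Luminescent Kinase-Glo Plus signal was measured after 10 minutes.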
Giardia FBPA inh-1 – Giardia lamblia aldolase inhibition. A8B2U2. hit rate 0.71% among 290,000. AID 2451. Potency, µM (doses to about 59.6 µM), for the others: top-dose activity, negative = inhibition, actives largely listed as inhibitors. purified Giardia FBPA; also: potency is read from the fitted curve at half-maximal effect; % is scaled to controls: 0 for no effect and ±100 for the full control effect; nearly all actives have a fitted effect of over 55% in size
Target sequence (A8B2U2 whole entry, looked up): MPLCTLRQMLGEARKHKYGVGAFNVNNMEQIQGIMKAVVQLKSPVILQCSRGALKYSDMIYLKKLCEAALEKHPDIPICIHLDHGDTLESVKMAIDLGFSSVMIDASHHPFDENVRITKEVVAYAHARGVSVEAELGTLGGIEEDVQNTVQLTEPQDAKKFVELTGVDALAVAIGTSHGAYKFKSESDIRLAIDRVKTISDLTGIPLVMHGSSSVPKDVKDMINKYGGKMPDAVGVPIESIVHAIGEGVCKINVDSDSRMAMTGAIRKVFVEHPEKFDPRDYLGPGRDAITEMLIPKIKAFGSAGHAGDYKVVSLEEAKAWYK
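40 nM FBPA preincubated 10 min at RT with compound (up to 57.5 uM final), then substrate plus GAPDH/TPI/NAD/arsenate coupling and diaphorase/resazurin added. Fluorescence read after 20 min at RT, 525/598 nm.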
Giardia growth – inhibitors of Giardia lamblia growth; Giardia lamblia trophozoite growth inhibition; shares compounds with Giardia FBPA inh-1; Potency, µM (series often up to 57.5 µM), for inactives: at the highest dose activity change, negative = inhibition, most hits filed as inhibitors; hit rate 5% among 1,500;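 also: potency is read from the fitted curve at half-maximal effect; trophozoites exposed to compound for 48 h at 37 °C; % is scaled to controls: 0 for no effect and ±100 for the full control effect; nearly all actives have a fitted effect of over 70% in size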
Mammalian tox – counter-screen for Giardia aldolase inhibitors: mammalian cell toxicity; shares compounds with Giardia FBPA inh-1; mammalian cell viability counter-screen, qHTS; Potency, µM (doses to about 57.5 µM), for inactives: at the top dose viability change, negative = toxicity, hits mostly inhibitors; hit rate 4% among 1,500;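 also: Chinese hamster ovary cells used as mammalian cytotoxicity surrogate; viability measured as cellular ATP by luminescence; potency is read from the fitted curve at half-maximal effect; compound exposure lasted 48 h before reading; % is scaled to controls: 0 for no effect and ±100 for the full control effect; nearly all actives have a fitted effect of over 60% in size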
Giardia FBPA inh-2 – confirmation of Giardia fructose-bisphosphate aldolase inhibitors; Potency, µM (titrated, usually from 57.5 µM), without a hit: top-dose activity change, negative = inhibition, most hits filed as inhibitors; shares compounds with Giardia FBPA inh-1; hit rate 5% among 1,500; purified Giardia aldolase enzyme activity, qHTS; also: potency is read from the fitted curve at half-maximal effect; % is scaled to controls: 0 for no effect and ±100 for the full control effect; nearly all actives have a fitted effect of over 45% in size
Rabbit aldolase – blocks rabbit muscle aldolase in Giardia aldolase selectivity test; shares compounds with Giardia FBPA inh-1; hit rate 4% among 1,500; Rabbit muscle FBPA enzyme inhibition, selectivity counter-screen; Potency, µM (doses to about 57.5 µM), without a hit: at the top dose activity, negative = inhibition, most hits filed as inhibitors; also: potency is read from the fitted curve at half-maximal effect; % is scaled to controls: 0 for no effect and ±100 for the full control effect; nearly all actives have a fitted effect of over 60% in size
Target sequence (P00883 whole entry, looked up): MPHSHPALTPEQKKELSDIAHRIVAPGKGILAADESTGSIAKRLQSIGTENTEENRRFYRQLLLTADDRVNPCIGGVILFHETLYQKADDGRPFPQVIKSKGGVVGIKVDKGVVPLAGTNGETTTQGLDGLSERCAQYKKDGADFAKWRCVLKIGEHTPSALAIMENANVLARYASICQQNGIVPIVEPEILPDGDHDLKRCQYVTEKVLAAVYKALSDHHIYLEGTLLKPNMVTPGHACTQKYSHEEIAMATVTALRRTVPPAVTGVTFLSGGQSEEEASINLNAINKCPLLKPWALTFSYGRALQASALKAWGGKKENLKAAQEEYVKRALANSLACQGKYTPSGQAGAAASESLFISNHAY
GAPDH counter – counter-screen for Giardia aldolase inhibitors: GAPDH coupling enzyme; shares compounds with Giardia FBPA inh-1; GAPDH coupling enzyme counterscreen, biochemical, qHTS; Potency, µM (highest dose often 57.5 µM), for inactives: top-dose activity change, negative = inhibition, hits mostly inhibitors; hit rate 6% among 1,500; also: potency is read from the fitted curve at half-maximal effect; % is scaled to controls: 0 for no effect and ±100 for the full control effect; nearly all actives have a fitted effect of over 55% in size
The depositor's hits bear a star; [ ] = another dose, or the depositor's remark. Unless noted, calls follow the shape of the dose curve; as a rule, active = well fitted curve in the direction sought with a large enough effect; inconclusive = small, poorly fitted or top-dose-only effect, or another doubt; inactive = no such curve, though single readings can be large; an effect the other way counts as inactive or inconclusive.

How did CNc1cccccc1=S do in these assays?
Cycloheximide cs: 1; LmPK inh: -5%; Shiga toxin inh: -12; Sm TGR block: 5.6µM*; TbPYK inhibitor: -18%; Giardia FBPA inh-1: 10µM*; Giardia growth: -13%; Mammalian tox: 5%; Giardia FBPA inh-2: inconclusive; Rabbit aldolase: inconclusive; GAPDH counter: 32µM*

Results for COc1cccc(CN2CCN(Cc3cccc(Oc4ccccc4)c3)CC2)c1OC ?
Cycloheximide cs: 2; LmPK inh: 3%; Shiga toxin inh: -4; Sm TGR block: -3%; TbPYK inhibitor: 8%; Giardia FBPA inh-1: 16µM*; Giardia growth: -25%; Mammalian tox: inconclusive; Giardia FBPA inh-2: 1%; Rabbit aldolase: -5%; GAPDH counter: 5%

How did O=C(NC1CCCCC1)c1cccnc1C(=O)O do in these assays?
Cycloheximide cs: 4; LmPK inh: 1%; Shiga toxin inh: 7; Sm TGR block: 1%; TbPYK inhibitor: 13%; Giardia FBPA inh-1: 5.6µM*; Giardia growth: 10%; Mammalian tox: 6%; Giardia FBPA inh-2: 6%; Rabbit aldolase: 11%; GAPDH counter: 13%

What do the screens show for `Cc1[nH]c2ccccc2c1/C=N/NC(=O)c1ccc(N)cc1`?
Cycloheximide cs: 20; LmPK inh: 0%; Shiga toxin inh: 6; Sm TGR block: -17%; TbPYK inhibitor: -5%; Giardia FBPA inh-1: -6%

What do the screens show for `COc1cc(O)c(C(=O)c2ccccc2)cc1S(=O)(=O)O`?
Cycloheximide cs: 3; Shiga toxin inh: 10; TbPYK inhibitor: 3%; Giardia FBPA inh-1: 6%

Results for COCCCNC(=O)C[C@H]1C[C@H](C(=O)N2CCOCC2)[C@@]2(CCC3CCCC3)c3[nH]c4ccc(Cl)cc4c3CCN2C1=O ?
TbPYK inhibitor: 5%

How did CC(=O)c1ccc(N2CCN(C(=O)C3CCN(S(=O)(=O)c4ccc(Br)s4)CC3)CC2)cc1 do in these assays?
Sm TGR block: 0%; TbPYK inhibitor: 1%

What do the screens show for `O=C(Cn1ncc2c3ccccc3n(Cc3ccccc3F)c2c1=O)N1CCC2(CC1)OCCO2`?
Cycloheximide cs: -2; LmPK inh: -1%; Shiga toxin inh: -20; Sm TGR block: 2%; TbPYK inhibitor: -2%; Giardia FBPA inh-1: -3%

Results for Oc1ccc(/C=N/N=C(c2ccccc2)c2ccccc2)c(O)c1O ?
Cycloheximide cs: 18*; LmPK inh: 2%; Shiga toxin inh: 27; Sm TGR block: -22%; TbPYK inhibitor: inconclusive; Giardia FBPA inh-1: 5.6µM*; Giardia growth: 15%[10.4 µM]; Mammalian tox: -11%; Giardia FBPA inh-2: 10µM*; Rabbit aldolase: inconclusive; GAPDH counter: inconclusive

What do the screens show for `O=C(CSc1nc(-c2ccccc2)[nH]c1-c1ccccc1)Nc1ccc2c(c1)OCCO2`?
Sm TGR block: -3%; TbPYK inhibitor: -3%

What do the screens show for `O=C(CSc1nnc(-c2cccs2)o1)OC1CCCCC1`?
Cycloheximide cs: -3; LmPK inh: 1%; Shiga toxin inh: 1; Sm TGR block: -7%; TbPYK inhibitor: -9%; Giardia FBPA inh-1: 7%

How did Cc1cccnc1Nc1nc(-c2ccc(O)c(O)c2)cs1 do in these assays?
Cycloheximide cs: 45*; LmPK inh: -4%; Shiga toxin inh: 80*; Sm TGR block: inconclusive; TbPYK inhibitor: -16%; Giardia FBPA inh-1: 10µM*; Giardia growth: -18%; Mammalian tox: -3%; Giardia FBPA inh-2: -19%; Rabbit aldolase: -29%; GAPDH counter: -14%

What do the screens show for `Oc1ccc(-c2c(-c3ccsc3)sc3ccccc23)cc1`?
Cycloheximide cs: 2; LmPK inh: 5%; Shiga toxin inh: -8; Sm TGR block: 14%; TbPYK inhibitor: -3%; Giardia FBPA inh-1: 5%

What do the screens show for `COc1ccccc1N1CCN(CC(=O)Nc2ccc3c(c2)OCCO3)CC1`?
Cycloheximide cs: 16; LmPK inh: -2%; Shiga toxin inh: 18; Sm TGR block: -4%; TbPYK inhibitor: -6%; Giardia FBPA inh-1: 18µM*; Giardia growth: 61%; Mammalian tox: 1%; Giardia FBPA inh-2: 7%; Rabbit aldolase: 8%; GAPDH counter: 8%

Results for COC(=O)c1c(NC(=O)c2ccccc2C(=O)O)sc2c1CCC2 ?
Cycloheximide cs: -4; LmPK inh: 0%; Sm TGR block: -16%; TbPYK inhibitor: -7%; Giardia FBPA inh-1: -4%

Results for Fc1ccccc1COc1cccc(/C=N/n2cnnc2)c1 ?
Cycloheximide cs: -1; LmPK inh: 4%; Shiga toxin inh: 35; Sm TGR block: 0%; TbPYK inhibitor: 3%; Giardia FBPA inh-1: -4%

Results for CN1C(=O)NC(=O)/C(=C/c2ccc([N+](=O)[O-])o2)C1=O ?
Cycloheximide cs: -2; LmPK inh: -28%; Shiga toxin inh: 3; Sm TGR block: 5µM*; TbPYK inhibitor: inconclusive; Giardia FBPA inh-1: 18µM*; Giardia growth: inconclusive; Mammalian tox: -2%; Giardia FBPA inh-2: inconclusive; Rabbit aldolase: inconclusive; GAPDH counter: inconclusive
